# Screens: PubChem, National Center for Advancing Translational Sciences (NCATS)
# CHX counter: counter-screen for Shiga toxin inhibitors: cycloheximide protein synthesis inhibition; cell reporter, cycloheximide protein synthesis inhibition counterscreen; max response, %; 12% of 300,000 active; in the data active means max response mostly above about 13%, no sharp cut-off; inactive means mostly below about 14%; further: read at 38.3 µM for the half of the compounds with a filed dose; 0% is about no effect
# Lassa entry inh: Lassa virus entry inhibition; Lassa virus pseudotype entry inhibition, cell reporter; Potency, µM (series often up to 37.9 µM), for inactives: top-dose activity change, negative = inhibition, usual class: inhibitors; 1.2% of 300,000 active; calls by dose curve; tested in HEK293 cells; further: potency means the concentration at half of the fitted maximal effect; on the % scale 0 is the no-effect control and ±100 the full control effect; nearly all actives have a fitted effect of over 50% in size
# Shiga toxin inh: inhibitors of Shiga toxin in Vero cells; Vero cells, Shiga toxin protein synthesis inhibition reporter; inhibition, % at 38.7 µM; 9.2% of 290,000 active; AID 2315; in the data active means inhibition mostly above about 28%, no sharp cut-off; inactive means mostly below about 43%; further: 0% is about no effect
# MARV entry inh: blocks Marburg virus binding to or entry into cells. Marburg virus pseudotyped entry inhibition, cell reporter. Potency, µM (titrated, usually from 37.8 µM), inactives show top-dose activity change, negative = inhibition, most hits filed as inhibitors. 1.8% of 300,000 active. AID 540276; calls by dose curve; tested in HEK293 cells; further: potency means the concentration at half of the fitted maximal effect; on the % scale 0 is the no-effect control and ±100 the full control effect
# Numbers without * were called inactive; ? = inconclusive; · = not tested or not shown; + = active, no number; [ ] = remark or other dose. Rows were chosen to be rich in hits. Some 12% of all compounds tested hit in one or more screens of this group.
SMILES,CHX counter,Lassa entry inh,Shiga toxin inh,MARV entry inh
CC(=O)Oc1ccc(NC(=O)Cc2ccccc2)cc1,-2,17%,14,13%
O=C(Cn1ncc(Cl)c(Cl)c1=O)N1CCOCC1,23*,?,38*,?
Cc1nc2ccc(NC(=O)c3ccc(S(=O)(=O)N(C)c4ccccc4)cc3)cc2s1,7,?,-3,?
O=C(COC(=O)c1ccccc1F)c1ccc(-n2nncc2-c2ccco2)cc1,21*,-9%,40,5%
CN(C)c1ccc(/C=N/OC(=O)Nc2ccccc2Cl)cc1,22*,-24%,95*,20%
O=C(C[n+]1ccccc1)Nc1c(Cl)cc(Cl)cc1Cl,6,1%[46.1 µM],30,14%[46.1 µM]
Cc1ccc(Cl)c(OCC(=O)Nc2ccc3c(c2)OCCO3)c1,52*,80%[14.3 µM],112*,?
N#Cc1cnc(NCc2ccc(Cl)cc2Cl)nc1,-3,·,-8,·
COc1ccccc1OCC(=O)NCc1cccs1,18,?,37,-8%
O=C(CCCc1ccccc1)NCCc1ccccc1,45*,·,84*,·
CCCNC(=O)COc1ccc(-c2nn(C)c(=O)c3ccccc23)cc1,8,-24%,7,-17%
O=C(NC1=NCCS1)C1COc2ccccc2O1 (centres undefined),-8,?,-24,1µM*
O=C(Cc1sc(Nc2ccccc2)nc1-c1ccccc1)NCc1ccccc1,31*,?,63*,?
CCCc1cc(C(=O)Nc2cc(OC)ccc2OC)cs1,18*,·,30*,·
CNc1ccc(Br)cc(C(=O)/C=C/c2cc(OC)ccc2OC)c1=O,6,?,19,?
O=C(CCC(=O)Nc1ccccc1)NCCO,-2,-5%,-2,8%
O=C(NCCc1c[nH]c2ccccc12)c1ccc([N+](=O)[O-])cc1,38*,?,80*,?
O=C(NC1CCN(Cc2ccc3ccccc3c2)CC1)c1ccccc1,-4,-25%[46.1 µM],-12,?
Cc1cccc(C)c1Nc1c(-c2ccsc2)nc2cccc(C)n12,·,4%[46.1 µM],·,14%[46.1 µM]
CCOC(=O)c1ccc(Nc2nc(N)c3cc(OC)c(OC)cc3n2)cc1,6,18%[46.1 µM],40,?
COc1ccccc1C(=O)Nc1ccc2c(c1)nc1n2CCSC1,24*,?,60*,?
Cc1ccc(NC(=O)N2C(=O)C3(OCCO3)c3ccccc32)cc1,43*,-7%,93*,?
COc1ccc(C(=O)/C=C/Nc2cc(C)ccn2)cc1,29*,?,38,1.3µM*
CC(C)(C)NC(=O)Cn1c(Cl)nc2ccccc21,-3,·,18,·
CC[C@H](NC(=O)[C@H](CCC(=O)O)NC(=O)[C@H](CCC(=O)O)NC(=O)[C@H](CC(=O)O[S+](=O)([O-])c1cccc2c(NCCN)cccc12)NC(=O)[C@H](CCC(=O)O)NC(=O)[C@H](CC(=O)O)NC(C)=O)C(=O)ON[C@@H](C)C(=O)N[C@@H](CO)C(=O)N[C@@H](CCCCNC(=O)c1ccc(N=Nc2ccc(N(C)C)cc2)cc1)C(N)=O,8,·,23,·
SMILES,CHX counter,Lassa entry inh,Shiga toxin inh,MARV entry inh
O=[N+]([O-])c1cccc(S(=O)(=O)NC2CC3CCC2C3)c1 (centres undefined),-1,·,·,·
CCCc1ccc(OCc2ccc(C(=O)OC)o2)c(OC)c1,76*,-3%,146*,?
O=C1CN(C(=O)COC(=O)CCC(=O)c2ccc(Cl)cc2)c2ccccc2N1,·,8%,·,11%
COc1ccccc1CNC(=O)/C=C/c1ccc(Br)o1,7,-7%,-9,18%
COc1cc(C)ccc1OCCCOc1ccccc1Cl,51*,?,93*,18%
NC(=S)NN=C(c1ccc(F)cc1)C1CC1,·,4%,·,18%
Cc1c(C(=O)NCc2ccoc2)oc2ccc3c(c12)C(=O)CC(C)(C)O3,61*,?,119*,?
COc1ccc2cc(-c3ccn[nH]3)ccc2c1,32*,-1%[46.1 µM],80*,?
CC1SCC(=NOCc2ccccc2)CS1 (centres undefined),38*,-4%,114*,?
C=CC[n+]1c(-c2ccc(Cl)cc2Cl)csc1Nc1ccc(NC(C)=O)cc1,-2,2.8µM*,-16,3.2µM*
CC(C)c1ccc(NC(=O)c2ccc3snnc3c2)cc1,2,·,-10,·
O=C(O)Cn1c(C(=O)Nc2nc(-c3ccccc3Cl)cs2)cc2ccccc21,-6,·,8,·
CCCOc1ccc(N2C(=O)CC(N(Cc3ccc(OC)cc3)C(=S)Nc3ccccc3)C2=O)cc1 (centres undefined),25*,-22%,30,?
Cc1[nH]c(=O)c(S(=O)(=O)c2ccccc2)c(C)c1Cl,2,·,-2,·
Cc1ccc[n+](CC(=O)Nc2c(Cl)cc(Cl)cc2Cl)c1,25*,13%,76*,?
Cc1cccn2c(CNC3CCCc4ccccc43)c(C(=O)N3CCOCC3)nc12 (centres undefined),-3,·,2,·
N/C(=N\OC(=O)COc1ccccc1Cl)c1ccc(Cl)cc1,15*,25%,+,4%
Cc1cccc(N(CC(=O)Nc2ccc(F)cc2)S(C)(=O)=O)c1,1,-18%,-11,-3%
CC(Oc1ccc2ccccc2c1)C(=O)NNC(=O)Nc1ccccc1 (centres undefined),-4,-1%,-5,5%
O=C(CSc1ccc2nc(-c3ccccc3)cn2n1)Nc1ccccc1C(F)(F)F,·,25%[46.1 µM],·,·
CCC(=NCc1ccco1)c1c(O)n(-c2ccccc2)c(=O)[nH]c1=O,-2,?,-12,13%
CCc1cc2c(=O)c(-c3nc4ccccc4[nH]3)coc2c(CN2CCCCC2C)c1O (centres undefined),-2,·,-2,·
O=C(Cc1ccccc1[N+](=O)[O-])Nc1ccccc1C(=O)N1CCCC1,-3,8%[46.1 µM],-6,17%[46.1 µM]
COc1ccc(CCNC(=O)CCOc2cc(C)ccc2C)cc1OC,3,·,-6,·
Cc1sc2ncnc(N3CCC(C(=O)Nc4nc(-c5cccs5)cs4)CC3)c2c1C,·,4%,·,2.2µM*
SMILES,CHX counter,Lassa entry inh,Shiga toxin inh,MARV entry inh
CC(C)N(c1ccccc1)c1ccc(NC(=S)NCCN(C)C)cc1,-7,?,-8,11µM*
CNC(=O)/C(C#N)=C/c1cccc(Oc2ccccc2)c1,42*,-21%,64*,-2%[46.1 µM]
COc1ccccc1N1CCN(C(=O)c2nc(SC)ncc2Cl)CC1,·,?,·,-19%[46.1 µM]
CCc1ccc(OCCCC(=O)Nc2ccc(S(=O)(=O)Nc3cc(C)nc(C)n3)cc2)cc1,8,-18%,16,8%[46.1 µM]
COc1ccc(OC)c(-n2c(=O)[nH]c3cc(C(=O)NCCc4ccc(OC)c(OC)c4)ccc3c2=O)c1,·,3%[46.1 µM],·,8%[46.1 µM]
C/C(=N\Nc1ccccc1C(=O)O)c1ccncc1,18*,-2%,43*,?
Cc1ccc(NC(=O)N2CCc3ccccc3C2)cc1C,78*,31%[46.1 µM],152*,5%[46.1 µM]
CN(C(=O)COC(=O)C1CCN(S(=O)(=O)c2ccc3c(c2)OCCO3)CC1)C1CCS(=O)(=O)C1 (centres undefined),·,6%,·,-3%
CCN(CC(=O)Nc1ccc(OC)cc1)C(=O)c1ccccc1Sc1ccccc1C#N,·,-18%,·,?
CN(C)CCCNC(=S)Nc1ccc(-c2ccccc2)cc1,1,·,-5,·
